# Source: publication PMC4336329 (PLoS ONE, 2015)
# Hit rate of the full screen: of about 310,000 compounds, about 14,000 (4.5%) showed an effect of 50% or more. The effect is printed as a negative number. What follows is part of a selection rich in strong results, with near analogues and random picks from the rest.
# Molecular target: human ether-à-go-go-related gene (hERG) potassium channel (human, UniProt Q12809)
# Test: primary screen, population patch clamp on CHO cells stably expressing hERG; higher = less effect of the substance
# 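Also: peak tail current of the secondary pulse compared with the same well before compound.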
# Sequence of human ether-à-go-go-related gene (hERG) potassium channel (Q12809 whole entry, looked up): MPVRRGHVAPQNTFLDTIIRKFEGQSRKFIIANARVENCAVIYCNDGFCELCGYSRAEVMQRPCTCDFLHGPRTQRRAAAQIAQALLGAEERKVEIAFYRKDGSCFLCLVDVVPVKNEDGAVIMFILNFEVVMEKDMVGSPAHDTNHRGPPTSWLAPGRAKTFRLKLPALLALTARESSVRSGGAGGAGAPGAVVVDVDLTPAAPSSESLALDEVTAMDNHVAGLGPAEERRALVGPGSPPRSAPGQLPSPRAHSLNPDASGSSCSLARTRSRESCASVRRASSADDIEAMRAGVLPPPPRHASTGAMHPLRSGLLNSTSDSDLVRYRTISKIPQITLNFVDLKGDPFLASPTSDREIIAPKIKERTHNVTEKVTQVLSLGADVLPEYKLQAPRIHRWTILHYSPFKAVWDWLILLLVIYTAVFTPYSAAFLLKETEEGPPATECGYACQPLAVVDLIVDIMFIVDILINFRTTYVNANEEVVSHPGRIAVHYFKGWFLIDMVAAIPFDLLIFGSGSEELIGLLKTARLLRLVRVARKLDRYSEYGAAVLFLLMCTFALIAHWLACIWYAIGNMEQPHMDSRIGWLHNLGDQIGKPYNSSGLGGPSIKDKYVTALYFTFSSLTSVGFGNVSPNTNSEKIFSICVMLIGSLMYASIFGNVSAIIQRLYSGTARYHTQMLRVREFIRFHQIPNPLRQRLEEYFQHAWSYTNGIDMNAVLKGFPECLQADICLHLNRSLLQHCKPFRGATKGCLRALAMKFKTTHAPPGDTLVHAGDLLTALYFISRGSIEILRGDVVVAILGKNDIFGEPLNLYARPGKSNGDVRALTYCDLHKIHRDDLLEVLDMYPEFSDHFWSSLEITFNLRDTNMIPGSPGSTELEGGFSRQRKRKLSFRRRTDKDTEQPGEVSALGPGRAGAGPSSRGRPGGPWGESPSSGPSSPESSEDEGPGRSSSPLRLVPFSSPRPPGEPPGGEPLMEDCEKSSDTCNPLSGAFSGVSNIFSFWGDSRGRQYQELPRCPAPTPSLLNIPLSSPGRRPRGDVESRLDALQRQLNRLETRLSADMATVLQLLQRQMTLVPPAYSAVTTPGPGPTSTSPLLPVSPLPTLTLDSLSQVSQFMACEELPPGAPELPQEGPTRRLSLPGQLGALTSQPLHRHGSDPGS
row,Compound,"hERG current change (%, negative = inhibition) at 10uM [%]"
1,CCOC(=O)C1(CCc2ccccc2)CCN(Cc2c(O)cccc2OC)CC1,-95.1
2,COc1cccc(OCC(O)CN2CCC(C)CC2)c1.Cl (stereo not shown),-12.3
3,CC1CCCN(C(=O)CCc2nnc(-c3ccc4c(c3)OCO4)o2)C1 (stereo not shown),-4.43
4,COc1ccccc1OCCNC(=O)CSC(=S)N1CCCC1,-4.17
5,O=C(CC1C(=O)NCCN1Cc1cccc(F)c1F)NC1CCCCCC1 (stereo not shown),-10.6
6,Cc1ccc(OC(=S)Nc2ccccc2)c(C)c1,6.7
7,Cc1cccc(N2CCN(CC(=O)Nc3ccc(-n4cnnn4)cc3)CC2)c1C,12.8
8,O=C(NCC1CCCO1)c1ccc(NC(=O)c2cccc(Br)c2)cc1 (stereo not shown),16.4
9,CCCCNC(=O)CNC(=O)c1nn(-c2ccc(OC)c(Cl)c2)c(=O)c2ccccc12,9.5
10,COc1ccc(OC)c(NC(=O)c2ccc(CN3CCc4ccccc4C3)cc2)c1,3.78
11,CCCCN(C)C(=O)C1CCN(c2ccc(S(=O)(=O)N3CCOCC3)cc2[N+](=O)[O-])CC1,-53.9
12,COc1ccc(CNC(=O)C(C)Sc2nc3ccccc3c(=O)n2CC2CCCO2)cc1 (stereo not shown),-78.7
13,Cc1ccc2c(cnn2C(=O)CCCC(=O)NC(C)c2ccccc2)c1 (stereo not shown),-5.97
14,CC(C)c1ccc(NC(=O)CNCC(c2ccccc2)N(C)C)cc1 (stereo not shown),-27.6
15,Cc1[nH]n(-c2ccccc2)c(=O)c1C=NCCc1ccccc1,-12.7
16,COC(=O)C(C)Oc1ccc2c(c1)O/C(=C\c1cccc(Br)c1)C2=O (stereo not shown),-46.9
17,COc1cc(C)ccc1OCCOc1c(C)cccc1Cl,2.01
18,CCCNC(=O)c1ccccc1N1CCN(CCCCN2C(=O)C3CCCCN3C2=O)CC1.Cl.O (stereo not shown),-33.5
19,Cc1ccc(-c2cn(C[C@H]3CC[C@@H]([C@@H]4CC[C@H](Cn5cc(-c6ccc(C)cc6)nn5)O4)O3)nn2)cc1,-7.99
20,Cc1ccc([N+](=O)[O-])cc1S(=O)(=O)Nc1ccccn1,9.5
21,COc1ccc(CN(C)C(=O)COC(=O)c2c(-c3ccccc3Cl)noc2C)cc1,-15.1
22,O=C(COC(=O)c1ccccc1SCC(=O)N1CCCC1)NC1CCCCC1,-5.12
23,O=[N+]([O-])CC(=Nc1ccc(F)cc1)N/N=C\c1oc(O)c2ccccc12,-0.338
24,CN(C(=O)CSc1ncc(C(F)(F)F)cc1Cl)c1c(N)n(Cc2ccccc2)c(=O)[nH]c1=O,8.25
25,COC(=O)c1cc(C(=O)OC)cc(N2C(=O)CC(NNC(=O)c3ccc(C)cc3)C2=O)c1 (stereo not shown),-11.5
26,CC(Cc1ccccc1)[n+]1cc(/N=C(\[O-])Nc2ccccc2)on1 (stereo not shown),-17.4
27,Oc1ccccc1CNc1nc2ccccc2n1CCN1CCCCC1,-2.31
28,CCN(CC)CC(O)CN(c1ccccc1)S(=O)(=O)c1ccc2ccccc2c1.Cl (stereo not shown),-80.2

row,Compound,"hERG current change (%, negative = inhibition) at 10uM [%]"
1,Cc1cc(NC(=O)CSc2nc(=O)n(CCN(C)C)c3c2CCCC3)no1,-6.91
2,COc1ccc(/C=C(\NC(=O)c2ccc(C)cc2)C(=O)NCCN2CCOCC2)cc1,-64.6
3,COc1ccc(CNC(=O)c2cc3c(=O)n4ccccc4nc3n(Cc3cccnc3)c2=N)cc1,-58.6
4,CCCCCC(=O)Nc1c2c(nc3ccccc13)CCC2,-45.7
5,CN1CCC(=O)N([C@H](CSc2ccccc2)Cc2ccccc2)CC1,-45.8
6,Cc1c(C)c2ccc(OCC(=O)N3CCN(c4ccccc4)CC3)cc2oc1=O,-36.1
7,O=P(O)(CCc1ccccn1)CN1CCCCC1,-67.6
8,O=C(N=C1c2ccccc2CN1c1ccccc1)c1cccc([N+](=O)[O-])c1,-1.72
9,COc1ccc(CNC(=O)C(=O)NCc2cccnc2)cc1,-6.16
10,O=C(O)CCCC(=O)Nc1nc2n(n1)C(c1ccc(F)cc1)CC(c1ccc(Cl)cc1)N2 (stereo not shown),-0.46
11,CC(=O)c1ccc(N2CCN(CC(O)COCc3ccco3)CC2)cc1 (stereo not shown),-56.3
12,CCCOc1ccc(N2CC(C(=O)Nc3ccccc3C(=O)NCc3ccco3)CC2=O)cc1 (stereo not shown),-71.5
13,OCCOCCn1c(-c2ccccc2)nc(=S)c2c1CCCC2,9.34
14,CCOc1ccc2[nH]c3c(N4CCC5(CC4)OCCO5)ncnc3c2c1,5.84
15,CCOC(=O)C1=C(C)N=c2s/c(=C/c3cccc([N+](=O)[O-])c3O)c(=O)n2C1c1ccccc1 (stereo not shown),-20.4
16,CCN(CC)c1ccc(S(=O)(=O)N2CCCCC2)cc1NC(=O)C1CCC1,-15.3
17,CC(Cc1ccccc1)NC(=O)Cc1ccc([N+](=O)[O-])cc1 (stereo not shown),-17.8
18,CCOc1ccc(NC(=O)CN2CCN(CC(=O)Nc3ccc(Cl)c(C(F)(F)F)c3)CC2)cc1,-57
19,Cc1ccc(CCNC(=O)c2nn(C)c3c2CS(=O)(=O)c2ccccc2-3)cc1,-39.7
20,O=C(CN1CCC(c2nc3ccccc3s2)CC1)N1CCCCC1,-33.5
21,O=C(NCC(c1ccco1)N1CCc2ccccc2C1)c1ccc([N+](=O)[O-])cc1 (stereo not shown),-58.1
22,Cc1cccc(NC(=O)CC2(CC(=O)O)CCCC2)c1,24.6
23,Cc1ccc(S(=O)(=O)N2[C@@H](c3cccc(Cl)c3)C(C(=O)O)=CC[C@H]2c2cccs2)cc1,13.7
24,COc1cc(NC(=O)C(=O)Nc2ccc3nc4n(c(=O)c3c2)CCCCC4)cc(OC)c1OC,-1.55
25,CCc1ccccc1Nc1nc(N)nc(COC(=O)CCS(=O)(=O)c2ccccc2)n1,-10.5
26,COc1ccc(Nc2nc(-c3ccccc3)c3ccccc3n2)cc1,-5.22
27,Cc1ccc(C)c(N2CCN(C(=O)CCCOc3cc(=O)n(C)c4ccccc34)CC2)c1,-40.8
